# Laboratory results: PubChem BioAssay (EPA / NIEHS)
# Activity calls are given as the source filed them. How the source made its calls: active means hit-call score of the fitted dose curve at least 0.9, where 1 is the maximum; inactive means score below 0.9.
# Read-out: Intercellular Adhesion Molecule 1 (ICAM1), ICAM1 (gene 3383)
# Test: BSK_KF3CT_ICAM1: BioMAP Diversity Plus: KF3CT Assay for Intercellular Adhesion Molecule 1 (ICAM1) Biomarker Activity (AID 2283067)
# Conditions: primary human keratinocytes with fibroblasts; actives raise or lower the signal
# Method in brief: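 Bidirectional curve fitting against a DMSO baseline was applied to ICAM-1 ELISA signal from primary human skin co-cultures harvested 24 h after treatment, with SRB staining of parallel wells for overt cytotoxicity.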
Structure (SMILES),AC50,outcome
CCCCCCc1ccc(O)cc1O,31.3 µM (active),–
CCc1cc(SCc2sc(-c3ccc(C(F)(F)F)cc3)nc2CN2CCN(c3ccc(OC)cc3)CC2)ccc1OCC(=O)O,7.27 µM (active),–
Nc1nc2ncc(CNc3ccc(C(=O)N[C@@H](CCC(=O)O)C(=O)O)cc3)nc2c(=O)[nH]1,–,inactive
CCOc1cccc(-n2cc(C(=O)N3CCN(c4cc(C(=O)O)c5ccccc5c4)CC3)nc2-c2ccc(C)cc2)c1,30.5 µM (active),–
C[C@](N)(Cc1ccc(O)c(O)c1)C(=O)O,–,inactive
CN(C)c1ccc(Cc2ccc(N(C)C)cc2)cc1,–,inactive
O=C(OC[C@H]1O[C@@H](OC(=O)c2cc(O)c(O)c(OC(=O)c3cc(O)c(O)c(O)c3)c2)[C@H](OC(=O)c2cc(O)c(O)c(OC(=O)c3cc(O)c(O)c(O)c3)c2)[C@@H](OC(=O)c2cc(O)c(O)c(OC(=O)c3cc(O)c(O)c(O)c3)c2)[C@@H]1OC(=O)c1cc(O)c(O)c(OC(=O)c2cc(O)c(O)c(O)c2)c1)c1cc(O)c(O)c(OC(=O)c2cc(O)c(O)c(O)c2)c1,4.39 µM (active),–
CC[C@H]1CC[C@H](NCc2cc3c(cc2OC)[C@H]2C[C@H]2C(=O)N3C)[C@H](c2ccccc2)N1,–,inactive
Cc1ccc(C)c(O)c1,–,inactive
CC(C)=CCCC(C)CCO (configuration not stated),–,inactive
CC1(C)C(=O)N(Br)C(=O)N1Br,–,inactive

# Read-out: Interferon-gamma inducible Protein 10 (IP10), CXCL10 (gene 3627)
# Test: BSK_KF3CT_IP10: BioMAP Diversity Plus: KF3CT Assay for Interferon-gamma inducible Protein 10 (IP10) Biomarker Activity (AID 2283068)
# Conditions: primary human keratinocytes with fibroblasts; actives raise or lower the signal
# Method in brief: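 In a primary skin co-culture of keratinocytes and fibroblasts, IP-10 is quantified by ELISA at 24 h after dosing. SRB staining of parallel wells monitors overt toxicity. Curves are fitted both directions against DMSO.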
Structure (SMILES),outcome,AC50
C=CC(=C)CCC=C(C)C,inactive,–
CC(C)=CCCC(C)=CC=O,inactive,–
CC(C)=CCC/C(C)=C/CO,inactive,–
C=CCCCCCCCCC(=O)O,inactive,–
CC(=O)OCCC(C)C,inactive,–
CC(C)=CCC/C(C)=C\CO,inactive,–
O=C(NS(=O)(=O)/C=C/c1ccccc1)c1ccc(F)cc1Cl,inactive,–
Clc1nc(Cl)c(Cl)c(Cl)c1Cl,inactive,–
Fc1ccccc1[C@@H](F)COC1CCC(Nc2ncnc3[nH]ncc23)CC1 (some centres not stated),inactive,–
CC[C@H](C)C(=O)O[C@H]1C[C@@H](C)C=C2C=C[C@H](C)[C@H](CC[C@@H]3C[C@@H](O)CC(=O)O3)[C@H]21,–,34.6 µM (active)
CCCCC(CC)COC(=O)CCCCCCCCC(=O)OCC(CC)CCCC (configuration not stated),inactive,–
CCCCC(CC)COC(=O)c1ccc(C(=O)OCC(CC)CCCC)cc1 (configuration not stated),inactive,–
O=C(O)c1cccc(Oc2ccccc2)c1,inactive,–
O=C(CCCCCCCCc1cccnc1)N1CCC(C=C(c2ccccc2)c2ccccc2)CC1,–,15.5 µM (active)
CCC(C)(C)C(=O)O[C@H]1C[C@@H](C)C=C2C=C[C@H](C)[C@H](CC[C@@H]3C[C@@H](O)CC(=O)O3)[C@H]21,–,34.3 µM (active)
COCCOc1cc2cc(C(=O)NC3CCN(C(C)C)CC3)n(CC(=O)Nc3ccc(Cl)cn3)c2cn1,inactive,–
CC(=O)OC[C@H]1O[C@@](COC(C)=O)(O[C@H]2O[C@H](COC(C)=O)[C@@H](OC(C)=O)[C@H](OC(C)=O)[C@H]2OC(C)=O)[C@@H](OC(C)=O)[C@@H]1OC(C)=O,inactive,–
NC(=O)NO,inactive,–
CCc1cc(SCc2sc(-c3ccc(C(F)(F)F)cc3)nc2CN2CCN(c3ccc(OC)cc3)CC2)ccc1OCC(=O)O,–,3.58 µM (active)
Nc1nc2ncc(CNc3ccc(C(=O)N[C@@H](CCC(=O)O)C(=O)O)cc3)nc2c(=O)[nH]1,inactive,–
CCOc1cccc(-n2cc(C(=O)N3CCN(c4cc(C(=O)O)c5ccccc5c4)CC3)nc2-c2ccc(C)cc2)c1,–,29.2 µM (active)
C[C@](N)(Cc1ccc(O)c(O)c1)C(=O)O,inactive,–
CN(C)c1ccc(Cc2ccc(N(C)C)cc2)cc1,inactive,–
O=C(OC[C@H]1O[C@@H](OC(=O)c2cc(O)c(O)c(OC(=O)c3cc(O)c(O)c(O)c3)c2)[C@H](OC(=O)c2cc(O)c(O)c(OC(=O)c3cc(O)c(O)c(O)c3)c2)[C@@H](OC(=O)c2cc(O)c(O)c(OC(=O)c3cc(O)c(O)c(O)c3)c2)[C@@H]1OC(=O)c1cc(O)c(O)c(OC(=O)c2cc(O)c(O)c(O)c2)c1)c1cc(O)c(O)c(OC(=O)c2cc(O)c(O)c(O)c2)c1,–,4.98 µM (active)
CC[C@H]1CC[C@H](NCc2cc3c(cc2OC)[C@H]2C[C@H]2C(=O)N3C)[C@H](c2ccccc2)N1,inactive,–
Cc1ccc(C)c(O)c1,inactive,–
CC(C)=CCCC(C)CCO (configuration not stated),inactive,–
CC1(C)C(=O)N(Br)C(=O)N1Br,inactive,–

# Read-out: not listed separately
# Test: BSK_KF3CT_SRB: Viability Assessment in the BioMAP Diversity Plus: KF3CT Assay (AID 2283069);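 further: total protein by sulforhodamine B staining as a cytotoxicity measure; read 24 h after compound addition; fitted for both signal gain and loss against DMSO baseline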
# Conditions: primary human keratinocytes with fibroblasts
# Method in brief: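 Keratinocytes co-cultured with foreskin fibroblasts (human primary); chemical added, 24 h; fix 10% TCA, stain 0.1% SRB, A560. Bidirectional fit vs DMSO.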
Structure (SMILES),outcome,AC50
C=CC(=C)CCC=C(C)C,inactive,–
CC(C)=CCCC(C)=CC=O,inactive,–
CC(C)=CCC/C(C)=C/CO,inactive,–
C=CCCCCCCCCC(=O)O,inactive,–
CC(=O)OCCC(C)C,inactive,–
CC(C)=CCC/C(C)=C\CO,inactive,–
O=C(NS(=O)(=O)/C=C/c1ccccc1)c1ccc(F)cc1Cl,inactive,–
Clc1nc(Cl)c(Cl)c(Cl)c1Cl,inactive,–
Fc1ccccc1[C@@H](F)COC1CCC(Nc2ncnc3[nH]ncc23)CC1 (some centres not stated),inactive,–
CC[C@H](C)C(=O)O[C@H]1C[C@@H](C)C=C2C=C[C@H](C)[C@H](CC[C@@H]3C[C@@H](O)CC(=O)O3)[C@H]21,–,31.7 µM (active)
CCCCC(CC)COC(=O)CCCCCCCCC(=O)OCC(CC)CCCC (configuration not stated),inactive,–
CCCCC(CC)COC(=O)c1ccc(C(=O)OCC(CC)CCCC)cc1 (configuration not stated),inactive,–
O=C(O)c1cccc(Oc2ccccc2)c1,inactive,–
O=C(CCCCCCCCc1cccnc1)N1CCC(C=C(c2ccccc2)c2ccccc2)CC1,–,14.7 µM (active)
CCC(C)(C)C(=O)O[C@H]1C[C@@H](C)C=C2C=C[C@H](C)[C@H](CC[C@@H]3C[C@@H](O)CC(=O)O3)[C@H]21,–,34.8 µM (active)
COCCOc1cc2cc(C(=O)NC3CCN(C(C)C)CC3)n(CC(=O)Nc3ccc(Cl)cn3)c2cn1,inactive,–
CC(=O)OC[C@H]1O[C@@](COC(C)=O)(O[C@H]2O[C@H](COC(C)=O)[C@@H](OC(C)=O)[C@H](OC(C)=O)[C@H]2OC(C)=O)[C@@H](OC(C)=O)[C@@H]1OC(C)=O,inactive,–
NC(=O)NO,inactive,–
CCc1cc(SCc2sc(-c3ccc(C(F)(F)F)cc3)nc2CN2CCN(c3ccc(OC)cc3)CC2)ccc1OCC(=O)O,–,3.42 µM (active)
Nc1nc2ncc(CNc3ccc(C(=O)N[C@@H](CCC(=O)O)C(=O)O)cc3)nc2c(=O)[nH]1,inactive,–
CCOc1cccc(-n2cc(C(=O)N3CCN(c4cc(C(=O)O)c5ccccc5c4)CC3)nc2-c2ccc(C)cc2)c1,–,21.3 µM (active)
C[C@](N)(Cc1ccc(O)c(O)c1)C(=O)O,inactive,–
CN(C)c1ccc(Cc2ccc(N(C)C)cc2)cc1,inactive,–
O=C(OC[C@H]1O[C@@H](OC(=O)c2cc(O)c(O)c(OC(=O)c3cc(O)c(O)c(O)c3)c2)[C@H](OC(=O)c2cc(O)c(O)c(OC(=O)c3cc(O)c(O)c(O)c3)c2)[C@@H](OC(=O)c2cc(O)c(O)c(OC(=O)c3cc(O)c(O)c(O)c3)c2)[C@@H]1OC(=O)c1cc(O)c(O)c(OC(=O)c2cc(O)c(O)c(O)c2)c1)c1cc(O)c(O)c(OC(=O)c2cc(O)c(O)c(O)c2)c1,inactive,–
CC[C@H]1CC[C@H](NCc2cc3c(cc2OC)[C@H]2C[C@H]2C(=O)N3C)[C@H](c2ccccc2)N1,inactive,–
Cc1ccc(C)c(O)c1,inactive,–
CC(C)=CCCC(C)CCO (configuration not stated),inactive,–
CC1(C)C(=O)N(Br)C(=O)N1Br,inactive,–
